According to PubChem BioAssay (NCATS):
Results filed as inconclusive are left out. A call without a number means that no potency is given here. The source made the active and inactive calls. Calls come from the whole dose curve; as a rule, active = well fitted inhibition curve with a large enough effect; inconclusive = small, poorly fitted or top-dose-only effect; inactive = no such curve, though single readings can be large or run the other way.

system: Zika virus NS2B-NS3 protease (unlinked complex); experiment: Primary screen GU Rhodamine qHTS for Zika virus inhibitors: Unlinked NS2B-NS3 protease assay (AID 1347159); conditions: Recombinant ZIKV NS2B-NS3 protease, Rhodamine110 substrate fluorescence; series mostly up to 107 µM; note: nearly all actives have a fitted effect of over 60% in size
Method in brief: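 Percent inhibition came from the 15-min rise in Rhodamine110 fluorescence (1.5 microM substrate, ~15% conversion), normalized to no-inhibitor and no-enzyme wells and Hill-fitted. Unlinked protease, 25 nM, pH 8.0 Tris buffer; compounds up to 114 microM, 15-min preincubation.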

| SMILES | Potency | activity change, negative = inhibition |
| --- | --- | --- |
| CC(=O)[C@@H]1C[C@H](C(C)(C)O[C@@H]2O[C@H](CO)[C@@H](O)[C@H](O)[C@H]2O)CC[C@@]2(CO)OC(=O)C[C@@H]12 | inactive |  |
| OC[C@@]1(O)CO[C@@H](OC[C@H]2O[C@@H](Oc3ccccc3)[C@H](O)[C@@H](O)[C@@H]2O)[C@@H]1O | inactive |  |
| C/C=C1\[C@H](O[C@@H]2O[C@H](CO)[C@@H](O)[C@H](O)[C@H]2O)OC=C(C(=O)OCCc2ccc(O)cc2)[C@H]1CC(=O)OCCc1ccc(O)cc1 | inactive |  |
| C[C@]12CCC[C@](C)(C(=O)O)C1CCC13CC(CO)C(CCC12)C3 (some centres undefined) | inactive |  |
| CC1=CC[C@@]2(C)CC[C@@](O)(C(C)C)[C@@H]2[C@@H](O)C1 | inactive |  |
| COc1cc(O)cc2c1C(=O)OC(C)C2 (centres undefined) | inactive |  |
| COc1ccc(/C=C/C(=O)O[C@@H]2[C@@H](O)[C@@H](O)[C@H](O[C@H]3[C@@H]4C=CO[C@@H](O[C@@H]5O[C@H](CO)[C@@H](O)[C@H](O)[C@H]5O)[C@@H]4[C@@]4(CO)O[C@@H]34)O[C@H]2C)cc1 | inactive |  |
| C/C=C(/C)C(=O)OC1C(OC(C)=O)C23C(O)OC4(CCC5C6(C)CCC(OC7OC(C(=O)O)C(O)C(OC8OC(CO)C(O)C(O)C8OC8OC(C)C(O)C(O)C8OC8OCC(O)C(O)C8O)C7OC7OC(CO)C(O)C(O)C7O)C(C)(C)C6CCC5(C)C4(C)CC2OC(C)=O)C3CC1(C)C (centres undefined) |  | -1.79% [at 19.1 µM] (inactive) |
| O=C(Nc1ccn(Cc2c(F)cccc2C(F)(F)F)n1)c1c(F)cccc1F | inactive |  |
| COc1cccc(C(=O)NCCNc2nc3cc(C)cc(C)c3cc2C#N)c1 | inactive |  |
| COC(=O)C1=C[C@@H](O)[C@@H](O)[C@H](O[C@@H]2O[C@H](CO)[C@@H](O)[C@H](O)[C@H]2OC(=O)/C=C/c2ccccc2)C1 | inactive |  |
| C=C(COC(=O)C(C)C)C1Oc2cc(C(C)=O)ccc2C1OC(=O)C(C)C (centres undefined) | inactive |  |
| CC1=CC(=O)CC(C)(C)[C@@]1(O)/C=C/C(C)O[C@@H]1O[C@H](CO)[C@@H](O)[C@H](O)[C@H]1O (some centres undefined) | inactive |  |
| Cc1nc2cc(-c3cc(F)cc(C#N)c3)ccc2s1 | inactive |  |
| CCN=C1N[C@@H]2[C@@H](O)[C@H](O)[C@@H](CO)O[C@@H]2S1 | inactive |  |
| C/C=C(\C)C(=O)OC1C2(O)CC3=C4CC(=O)OC(c5ccoc5)C4(C)CCC3C(C)(C2=O)C(C(OC(C)=O)C(=O)OC)C1(C)C (centres undefined) | inactive |  |
| C[C@@H]1CC[C@]2(C(=O)O[C@@H]3O[C@H](CO[C@@H]4O[C@H](CO)[C@@H](O[C@@H]5O[C@@H](C)[C@H](O)[C@@H](O)[C@H]5O)[C@H](O)[C@H]4O)[C@@H](O)[C@H](O)[C@H]3O)CC[C@]3(C)C(=CCC4[C@@]5(C)C[C@@H](O)[C@H](O)[C@@](C)(CO)C5CC[C@]43C)C2[C@H]1C (some centres undefined) | inactive |  |
| CC1=C2CC(=O)C(C)CC/C=C(\C)CC2OC1=O (centres undefined) | inactive |  |
| CC(=O)OC1C(CO)OC(O[C@H]2[C@H](OC(=O)[C@]34CCC(C)(C)C[C@H]3C3=CCC5[C@@]6(C)CC[C@H](O[C@@H]7O[C@H](C(=O)O)[C@@H](O)[C@H](O[C@@H]8OC[C@@H](O)[C@H](O)[C@H]8O)[C@H]7O[C@@H]7O[C@H](CO)[C@H](O)[C@H](O)[C@H]7O)[C@@](C)(C=O)C6CC[C@@]5(C)[C@]3(C)C[C@H]4O)O[C@H](C)[C@H](OC3OC(C)C(OC4OCC(O)C(O)C4O)C(O)C3O)[C@@H]2O)C(O)C1O (some centres undefined) |  | 21.3% [at 19.1 µM] (inactive) |
| CS(=O)(=O)c1ccccc1N1CCN(c2nc3c(c(=O)[nH]2)CSCC3)CC1 | inactive |  |

| SMILES | Potency | activity change, negative = inhibition |
| --- | --- | --- |
| C[C@@H]1O[C@@H](O[C@H]2[C@H](OC(=O)[C@]34CCC(C)(C)C[C@H]3C3=CCC5[C@@]6(C)C[C@@H](O)[C@@H](O[C@@H]7O[C@H](CO)[C@@H](O)[C@H](O)[C@H]7O)[C@@](C)(CO)C6[C@H](O)C[C@@]5(C)[C@]3(C)CC4)OC[C@H](O)[C@@H]2O)[C@H](O)[C@H](O[C@@H]2OC[C@](O)(CO)[C@H]2O)[C@H]1O[C@@H]1OC[C@@H](O)[C@H](O[C@H]2O[C@H](C)[C@@H](O)[C@H](O)[C@@H]2O)[C@H]1O (some centres undefined) |  | 9.3% [at 19.1 µM] (inactive) |
| CC(C)=CCC[C@](C)(O[C@@H]1O[C@H](CO[C@@H]2OC[C@H](O)[C@H](O)[C@H]2O)[C@@H](O)[C@H](O)[C@H]1O)[C@H]1CC[C@]2(C)[C@@H]1[C@H](O)C[C@@H]1[C@@]3(C)CC[C@H](O[C@@H]4O[C@H](CO)[C@@H](O)[C@H](O)[C@H]4O[C@@H]4O[C@H](CO)[C@@H](O)[C@H](O)[C@H]4O)C(C)(C)[C@@H]3CC[C@]12C | inactive |  |
| Cc1c(NC(=O)N2CCOCC2)ccc2c1c1ccccc1n2C(C)C | inactive |  |
| C#CCCCn1cc(-c2cccc3c2N[C@@H](C)CC(=O)N3)cn1 | inactive |  |
| O=C(/C=C/c1ccc(O)cc1)OCC1OC(O)C(OC2OC(CO)C(O)C(O)C2O)C(O)C1O (centres undefined) | inactive |  |
| C[C@H]1[C@H](C)CC[C@]2(C(=O)O)CC[C@]3(C(=O)O)C(=CCC4[C@@]5(C)CC[C@H](O[C@@H]6O[C@@H](C)[C@H](O)[C@@H](O)[C@H]6O)C(C)(C)C5CC[C@]43C)[C@H]12 (some centres undefined) | inactive |  |
| NC1=NC2(c3cc(NC(=O)c4ccc(F)cn4)ccc3F)COCC2CS1 (centres undefined) | inactive |  |
| CC(=O)O[C@H]1C[C@@H](O)C(C)(C)C2C[C@@H](OC(C)=O)[C@]3(C)C(CC[C@@]4(C)[C@H](c5ccoc5)OC(=O)[C@H]5O[C@]543)[C@]21C (some centres undefined) | inactive |  |
| C[C@H]1[C@H](C)CC[C@]2(C(=O)OC3OC(CO)C(O)C(O)C3O)CC[C@]3(C(=O)O)C(=CCC4[C@@]5(C)CC[C@H](O[C@@H]6O[C@@H](C)[C@H](OC7OC(CO)C(O)C(O)C7O)[C@@H](O)[C@H]6O)C(C)(C)C5CC[C@]43C)[C@H]12 (some centres undefined) | inactive |  |
| CCC(C)C1NC(=O)C2C(C)CCN2C(=O)C(CC(O)CO)OC(=O)CCNC(=O)C(C)N(C)C(=O)C(C(C)C)N(C)C1=O (centres undefined) | inactive |  |
| C=CC(C)(O)CC/C=C(\C)C(=O)O[C@@H]1[C@@H](O)[C@H](OC(C)(C=C)CC/C=C(\C)C(=O)O)O[C@H](CO)[C@H]1OC(=O)/C(C)=C/CCC(C)(O)C=C (some centres undefined) | inactive |  |
| CC(C)(O)/C=C/C(=O)[C@](C)(O)[C@H]1[C@H](O)C[C@@]2(C)[C@@H]3CC=C4[C@@H](C=C(O[C@@H]5O[C@H](CO)[C@@H](O)[C@H](O)[C@H]5O)C(=O)C4(C)C)[C@]3(C)C(=O)C[C@]12C | inactive |  |
| Cc1cccc(NC(=O)CN2CCC(c3ccccn3)CC2)c1 | inactive |  |
| C=CC(C)(CCC=C(C)C)O[C@@H]1O[C@H](CO)[C@@H](O)[C@H](O)[C@H]1O (some centres undefined) | inactive |  |
| C=CC(C)(O)C1CC2C3(C)CCCC(C)(C)C3C(O)C(O)C2(C)O1 (centres undefined) | inactive |  |
| C=CCC1=C[C@]2(OC)[C@H](C)[C@@H](c3ccc(OC)c(OC)c3)O[C@]2(OC)CC1=O | inactive |  |
| CC/C=C\[C@H](O)[C@H](O)C1=C(C)C(=O)[C@]2(O1)C(=O)N[C@@](O)(C(=O)c1ccccc1)[C@@H]2O | inactive |  |
| C[C@H]1[C@@H](O)[C@H](O)C2[C@]3(C)C([C@@H](O)[C@H]4OC(=O)[C@@H]1[C@@]24C)[C@](C)(O)C=C[C@H]3O[C@@H]1O[C@H](CO)[C@@H](O)[C@H](O)[C@H]1O (some centres undefined) | inactive |  |
| C=C1C(OC(C)=O)CCC2(C)CC3(O)OC(=O)C(C)=C3CC12 (centres undefined) | inactive |  |
